Bioassay records: PubChem BioAssay, National Center for Advancing Translational Sciences (NCATS)
AmpC detergent: qHTS Inhibitors of AmpC Beta-Lactamase (assay with detergent); AmpC hydrolysis of nitrocefin, absorbance 480 nm, 0.01% Triton; P00811; hit rate 0.041% among 370,000; Potency, µM (doses to about 114 µM), usual class: inhibitors; note: nearly all actives have a fitted effect of over 25% in size
Target sequence (P00811 whole entry, looked up): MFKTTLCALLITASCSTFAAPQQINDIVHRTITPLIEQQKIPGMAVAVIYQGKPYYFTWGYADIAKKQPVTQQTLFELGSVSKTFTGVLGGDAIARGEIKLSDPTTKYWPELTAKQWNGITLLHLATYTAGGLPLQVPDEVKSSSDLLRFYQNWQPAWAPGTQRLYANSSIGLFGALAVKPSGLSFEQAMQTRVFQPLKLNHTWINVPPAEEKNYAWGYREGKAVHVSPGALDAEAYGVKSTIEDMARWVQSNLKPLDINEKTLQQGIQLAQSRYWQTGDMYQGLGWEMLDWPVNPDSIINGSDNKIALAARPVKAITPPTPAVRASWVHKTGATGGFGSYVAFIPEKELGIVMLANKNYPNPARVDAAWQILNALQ
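AmpC (5.3 nM in the dispensed reagent) in 20 mM phosphate pH 7.0 with 0.01% (detergent screen) or 0.0001% Triton X-100 was preincubated with compounds for 15 min at room temperature. Nitrocefin was then added from an 800 uM solution, and hydrolysis was followed at 480 nm.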
Sm TGR inh: qHTS Assay for the Inhibitors of Schistosoma Mansoni Peroxiredoxins. Schistosoma mansoni thioredoxin glutathione reductase (TGR), Q962Y6. Potency, µM (highest dose often 114 µM), usual class: inhibitors. purified TGR, DTNB reduction, TNB absorbance 405 nm. hit rate 3% among 360,000. AID 485364, 2010; note: nearly all actives have a fitted effect of over 60% in size
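TGR 20 nM + NADPH 100 uM (dispensed conc.), cpd preinc 15 min RT; start with NADPH (500 uM addition) then DTNB (15 mM addition). Kinetic TNB absorbance, 405 nm filter. Four-parameter Hill fit across titration.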
AmpC no deterg: qHTS Inhibitors of AmpC Beta-Lactamase (assay without detergent); AmpC nitrocefin hydrolysis, absorbance 480 nm, 0.0001% Triton; Potency, µM (doses to about 57.1 µM), hits mostly inhibitors; hit rate 0.52% among 330,000; AID 485341, 2010; note: nearly all actives have a fitted effect of over 20% in size
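20 mM phosphate pH 7.0 + 0.01% (detergent screen) or 0.0001% Triton X-100; 5.3 nM AmpC reagent; cpd preinc 15 min RT; nitrocefin (800 uM stock) to start; A480 q20 s × 4 min; Activity was normalised to no-enzyme and no-compound control wells.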
Numbers stand for hits; - = inactive; ? = inconclusive; . = no result shown; [ ] = dose if it differs, or a comment. In the library only some 3.3% were active in any assay of this set; here they are far more common. Calls come from the whole dose curve; as a rule, active = well fitted curve in the direction sought with a large enough effect; inconclusive = small, poorly fitted or top-dose-only effect, or another doubt; inactive = no such curve, though single readings can be large; an effect the other way counts as inactive or inconclusive.

SMILES	AmpC detergent	Sm TGR inh	AmpC no deterg
O=[N+]([O-])c1cc(-c2nc(-c3ccco3)no2)ccc1NCc1ccccc1	-	35µM	.
COc1ccccc1N1CCN(Cc2ccco2)CC1	-	-	-
O=C(c1cc(COc2ccc(F)cc2F)on1)N1CCN(C(=O)c2ccco2)CC1	-	25µM	-
O=C(NC1CCCCC1)C(c1ccccc1)N(Cc1ccco1)C(=O)c1csnn1 (configuration not stated)	?	-	-
COc1ccc(NC(=O)NNC(=O)c2cc3ccccc3cc2O)cc1	-	-	?
CSc1nc(N(CCO)CCO)c2sc3nc(-c4ccco4)c4c(c3c2n1)CCC4	-	2.5µM	-
Cc1ccc(C(=O)CCNc2ccc(Br)cc2)o1	-	?	.
Cc1ccc(/C=C/C(=O)OCC(=O)NC(C)C)o1	-	50µM	-
Cc1cc(C)c(N=C2SCC(=O)N2Cc2ccco2)c(C)c1	-	-	-
CC(=O)c1ccc2noc(-c3ccc(Cl)cc3)c2c1	-	28.2µM	-
CCN1C(C(=O)c2ccccc2)=C(OC(=O)COc2ccc(C)cc2)c2ccccc2S1(=O)=O	-	10µM	.
CC(C)(C)[C@H]1CCC(=O)N([C@H](CN=[N+]=[N-])Cc2ccccc2)CC1	?	-	-
C=CCC(c1ccccc1)N(C(C)=O)c1ccco1 (configuration not stated)	-	-	-
COCCn1nnnc1CN(CCCN1CCOCC1)Cc1cc2c(C)ccc(C)c2[nH]c1=O	-	13µM	-
COc1ccc(NC(=O)C2C3C=CC(O3)C2C(=O)O)cc1 (configuration not stated)	?	45µM	-
COc1cccc(NC(=O)CC(C)S(=O)(=O)c2ccc3c(c2)NC(=O)CO3)c1 (configuration not stated)	-	-	.
COc1ccc(-c2nc(CS(=O)CC(=O)N3CCCC3)c(C)o2)cc1 (configuration not stated)	?	7.08µM	-
COc1ccc(Cl)cc1NS(=O)(=O)c1cccc(C(=O)NCC(c2ccco2)N2CCCC2)c1 (configuration not stated)	-	-	-
O=C(O)/C=C/C(=O)c1ccc2c(c1)NC(=O)CO2	-	1µM	-
COc1ccc(S(=O)(=O)/N=C2\C=C(Nc3ccc(O)cc3)C(=O)c3ccccc32)cc1	?	-	-
CCCCOc1ccc(OCCCN2CCOCC2)cc1	?	-	-
O=C1CC(c2ccccc2)CC(=O)C1Sc1ccc(Cl)cc1 (configuration not stated)	-	?	?
OC(C#CCN1CCOCC1)c1cccs1 (configuration not stated)	-	28µM	-
O=C(Nc1ccc(N2CCOCC2)cc1)c1ccc2nc(-c3ccco3)c(-c3ccco3)nc2c1	-	?	-
Cc1cccc(C)c1NC(=O)CN(C)C(=O)C1CC(=O)N(c2cccc3ccccc23)C1 (configuration not stated)	-	-	-
SMILES	AmpC detergent	Sm TGR inh	AmpC no deterg
CCCCCN1CC(=O)N2C(C)c3[nH]c4ccccc4c3C[C@H]2C1=O (some centres not stated)	-	-	-
CS(=O)(=O)c1ccccc1C(=O)N1CCN(Cc2ccccc2)CC1	-	-	-[11.4 µM]
Cc1nn(C)c(NC(=O)c2ccccc2Cl)c1Cl	-	-	-
Cc1ccc(CCNC(=O)CS(=O)Cc2nc(-c3ccccc3F)oc2C)cc1 (configuration not stated)	-	?	-
CNC(=O)/C(=C\c1ccco1)NC(=O)c1ccco1	-	?	-
COc1cc(N2C(=O)C=CC2=O)c(OC)cc1Cl	-	0.71µM	-
Cc1cccc(OCC(=O)NNC(=O)CCCCC(=O)NNC(=O)COc2cccc(C)c2)c1	-	-	-
OCCCc1nc2n(n1)C(c1ccccc1)C=C(c1ccccc1)N2 (configuration not stated)	?	25µM	-
Cc1nc(NC(=O)COC(=O)C(C)NC(=O)c2ccccc2)c(Cl)cc1Cl (configuration not stated)	-	-	-
O=C(O)/C=C/C(=O)Nc1ccc(SC(F)(F)F)cc1	-	-	-
O=C(Cn1ccc(NC(=O)OCc2ccccc2)nc1=O)NCCc1ccccn1	-	32µM	-
Cc1nc(NC(=O)COC(=O)C(NC(=O)c2ccco2)C(C)C)c(Cl)cc1Cl (configuration not stated)	-	32µM	-
CCOc1ccc(CCNC(=O)c2cc(Nc3ccc(C)cc3C)nc3ccccc23)cc1OCC	-	-	.
CCN(CC(=O)NCc1ccc(Cl)cc1)C(=O)/C=C/c1ccco1	-	25µM	-
COc1ccccc1NS(=O)(=O)c1cc(NC(=O)c2cc3ccccc3oc2=O)ccc1C	-	-	-
O=C(O)C1C2C=CC(C2)C1C(=O)Nc1ccc2c(c1)OCCO2 (configuration not stated)	-	-	-
COC(=O)COc1ccc(/C=C2/NC(=O)N(CC(=O)OC)C2=O)cc1	-	-	-
C[C@H](NC(=O)N1CCC(Cc2ccccc2)CC1)C(=O)O	-	-	-
O=C(OCc1c(-c2ccccc2)ncc2ccccc12)c1ccccc1C(F)(F)F	.	.	-
